# Compound activity deposited in PubChem by National Center for Advancing Translational Sciences (NCATS).
# USP2a inh: inhibitors of human ubiquitin-specific protease USP2a; O75604; USP2 core, Ub-CHOP2 coupled fluorogenic reporter, 485/531; Potency, µM (top dose mostly 38.3 µM), inactives show at the top dose activity change, negative = inhibition, hits mostly inhibitors; 330,000 compounds, 0.01% hits; AID 463254;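 further: potency means the concentration at half of the fitted maximal effect; plate controls were DMSO wells for no effect and full inhibition by NEM control for full effect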
#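 Deubiquitinase activity read as fluorescence (485/531 nm) after Ub-CHOP2 cleavage activates the enterokinase reporter on its substrate; USP2 core 10nM, Ub-CHOP2 and substrate 25nM each, 30min compound preincubation then 60min RT; data normalized to NEM, curves fitted.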
# PLK1 PBD block: inhibitors of human PLK1 polo-box domain binding; 360,000 compounds, 2.8% hits; AID 720504; P53350; Potency, µM, inactives show max response, negative = inhibition, usual class: inhibitors; Plk1 PBD binding of FITC phosphopeptide, fluorescence polarization; further: potency means the concentration at half of the fitted maximal effect; series mostly up to about 57 µM; nearly all actives have a fitted effect of over 65% in size
# Target sequence (P53350 whole entry, looked up, the tested form may be a part): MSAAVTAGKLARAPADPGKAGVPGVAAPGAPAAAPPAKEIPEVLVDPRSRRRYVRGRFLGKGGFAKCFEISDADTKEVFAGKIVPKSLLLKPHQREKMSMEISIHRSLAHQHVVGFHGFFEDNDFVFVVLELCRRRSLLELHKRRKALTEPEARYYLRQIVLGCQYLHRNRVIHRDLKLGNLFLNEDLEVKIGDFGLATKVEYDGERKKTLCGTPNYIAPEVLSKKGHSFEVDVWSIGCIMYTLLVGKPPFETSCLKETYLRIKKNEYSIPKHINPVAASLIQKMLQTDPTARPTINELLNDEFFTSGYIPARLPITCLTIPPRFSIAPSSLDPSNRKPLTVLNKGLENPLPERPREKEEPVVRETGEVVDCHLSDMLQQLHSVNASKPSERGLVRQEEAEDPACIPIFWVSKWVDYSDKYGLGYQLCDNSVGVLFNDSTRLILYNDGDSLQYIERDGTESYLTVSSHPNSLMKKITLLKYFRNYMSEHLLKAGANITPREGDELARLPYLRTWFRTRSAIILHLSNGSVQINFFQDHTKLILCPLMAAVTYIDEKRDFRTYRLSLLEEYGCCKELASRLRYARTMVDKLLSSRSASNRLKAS
# USP1 inh: USP1/UAF1 (human) deubiquitinase inhibition; Potency, µM (highest dose often 57.1 µM), inactives show top-dose activity change, negative = inhibition, usual class: inhibitors; 390,000 compounds, 0.23% hits; recombinant USP1/UAF1, Ub-Rhodamine cleavage fluorescence; O94782; further: potency means the concentration at half of the fitted maximal effect; nearly all actives have a fitted effect of over 60% in size
#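 In this screen, compounds sit with the deubiquitinase complex (1nM) for 15 min at room temperature before Ub-Rho is added at 150nM final. Fluorescence rise is then followed for 6 reads every 60 seconds.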
# PI5P4K alpha inh: blocks human PI5P4K alpha kinase activity. PI5P4Kalpha enzyme, ADP-Glo luminescence, 60 min; hits give low values. max response, %. 330,000 compounds, 1.2% hits; active means max response of -50% or lower; inconclusive means between -30% and -50%; inactive means -30% or higher; further: value at the top dose of about 77 µM
#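 ADP-Glo luminescence end-point after a 60 min room-temperature kinase reaction. PI5P4Kalpha and substrate in HEPES pH 7.4 buffer with EGTA, 0.1% CHAPS and 5% DMSO; ATP at 5 microM final.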
# WRN inhibitor: inhibitors of human WRN helicase | Potency, µM (titrated, usually from 114 µM), for the others: at the highest dose activity change, negative = inhibition, hits mostly inhibitors | 360,000 compounds, 0.46% hits | Q14191 | WRN helicase unwinding, fluorescent forked duplex, kinetic; further: potency means the concentration at half of the fitted maximal effect; nearly all actives have a fitted effect of over 55% in size
#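 Primary qHTS, 1536-well format. 20 nM WRN + compound, 15 min RT; start with 100 nM forked fluorophore/quencher duplex, 2 mM ATP (final); kinetic read ex 525/em 598 nm.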
# Starred values were filed as active, the others as inactive; ? = inconclusive; / = not tested or not shown; [ ] = dose if it differs, or a comment. An excerpt weighted towards active compounds, which were near 3.3% of everything screened. Unless noted, the call rests on the fitted dose curve; in most records, active means well fitted curve in the direction sought with a large enough effect; inconclusive means small, poorly fitted or top-dose-only effect, or another doubt; inactive means no such curve, though single readings can be large; an effect the other way counts as inactive or inconclusive. Unless noted, on the % scale 0 is the no-effect control and ±100 the full control effect.
SMILES,USP2a inh,PLK1 PBD block,USP1 inh,PI5P4K alpha inh,WRN inhibitor
O=[N+]([O-])c1cc(C(F)(F)F)ccc1Sc1ccc2ccccc2n1,1%,30µM*,-7%,/,-14%
O=C(NCc1ccco1)c1ccc2c(c1)N(Cc1ccccc1)C(=O)c1ccccc1S2(=O)=O,/,/,-10%,/,/
O=C(CN1C(=O)c2cccc3cccc1c23)NCc1cccnc1,0%,-9%,1%,-1,2%
COc1nc(NCCO)nc(Nc2ccccc2F)n1,0%,27µM*,-9%,-21,3%
COc1ccc(OC)c(NC(=O)CN2CCCN(Cc3ccccc3Cl)S2(=O)=O)c1,/,/,-5%,/,/
O=C(CCCOc1ccc(Cl)cc1Cl)N/N=C/c1cccc([N+](=O)[O-])c1,3%,27µM*,?,7,-22%
COCCNC(=O)c1onc(CSc2ccccn2)c1C(=O)NCCOC,/,-17%,22%,1,3%
COc1ccccc1NC(=O)C1=C(C)Nc2nc(SCc3ccccc3)nn2C1c1cccnc1 (centres undefined),/,/,-13%,/,/
CCCN(CCC)CCCNC(=O)Cn1cnc2onc(-c3ccc(F)cc3)c2c1=O,/,/,-31%,/,/
CSc1n[nH]c2nc3c(c(=O)n12)C1(CCCCC1)Cc1ccccc1-3,-1%,24µM*,-21%,0,-13%
COC(=O)/C=C1\S/C(=N/NC(=O)c2ccc(OC)cc2)NC1=O,2%,19µM*,-5%,-13,9%
CCOC(=O)C1=NNC(C(=O)OCC)C1c1ccccc1 (centres undefined),/,-8%,2%,21,1%
CCOc1ccc2c(c1)[nH]c(=S)n2C,-1%,13µM*,-22%,-22,2%
CCOC(=O)c1ccc(NC(=O)Cn2c(-c3nonc3N)nc3ccccc32)cc1,3%,21µM*,-20%,?,2%
O=C(c1cc2ccccc2oc1=O)N(Cc1ccco1)Cc1cccs1,-1%,-4%,-2%,/,-13%
CNC(=O)C1C(=S)NC(N)=C(C#N)C1c1ccccc1 (centres undefined),1%,27µM*,-13%,/,-8%
CCOC(=O)CSc1n[nH]c(-c2ccco2)n1,-6%,30µM*,-21%,1,3%
Cc1nc(CN2CCC(c3ccccc3)CC2)cc(=O)[nH]1,1%,21µM*,-6%,3,8%
CC(C1CC1)N(Cc1ccccc1)C(=S)Nc1cccc(C(F)(F)F)c1 (centres undefined),-1%,30µM*,-8%,1,-7%
CCc1ccccc1NC(=O)Cn1ccn(-c2cc(C)cc(C)c2)c(=O)c1=O,/,/,4%,/,/
Cc1[nH]c2ccccc2c1/C=N/NC(=O)CCC(=O)NCc1ccccc1,0%,12µM*,-17%,-28,-15%
Cc1ccccc1C(=O)NC(=S)Nc1sc2c(c1C#N)CCC(C)C2 (centres undefined),-1%,19µM*,-14%,-2,18%
O=C(Nc1ccc(Cl)c(Cl)c1)c1ccc(Cl)c(Cl)c1,3%,-5%,-26%,18,-1%
CC(C)CNc1cc(NC2CCCCC2)c2c3c(onc13)-c1ccccc1C2=O,/,/,-15%,/,/
Cc1ccccc1NN=Nc1nc2c([nH]1)c(=O)n(C)c(=O)n2C,-1%,?,-11%,-16,-26%[57.1 µM]
SMILES,USP2a inh,PLK1 PBD block,USP1 inh,PI5P4K alpha inh,WRN inhibitor
Cc1nonc1C(=O)N/N=C/c1ccccc1,2%,24µM*,-9%,-11,13%[57.1 µM]
COc1ccccc1/C=C/C=C1\Oc2c(ccc(O)c2CN2CCN(CCO)CC2)C1=O,?,49%,32µM*,-20,-26%
COc1ccc(CCNC(=O)CCc2cn(Cc3ccc(F)cc3)c3ccccc23)cc1OC,/,/,-8%,/,/
CCCNC(=O)C1CCC(Cn2c(=O)c3sccc3n(CC(=O)NCc3cccc(OC)c3OC)c2=O)CC1 (centres undefined),/,/,-10%,/,/
CCCCN(CC)C(=O)c1oc2ccc(S(=O)(=O)N3CCCC3)cc2c1C,-1%,30µM*,-21%,3,-5%
O=C(COC(=O)c1cccnc1Cl)NCCCc1ccccc1,3%,0%,-22%,2,-9%
O=C(Cn1c2ncccc2c(=O)n1-c1ccccc1)Nc1ccc(F)c(F)c1,/,/,-12%,/,/
CCOC(=O)CSc1nnc(COc2ccc3ccccc3c2)o1,0%,27µM*,-21%,-7,-24%
O=C(O)c1ccc2c(c1)C(=O)N(N1C(=O)c3ccccc3C1=O)C2=O,3%,-6%,-11%,-9,-22%
C/C(=N/OC(=O)c1ccc(C)cc1)c1ccc(N2C(=O)C3CCCCC3C2=O)cc1 (centres undefined),2%,30µM*,-18%,-25,1%
Cc1sc2ncn(CC(=O)N(C)c3cccc(C(F)(F)F)c3)c(=O)c2c1S(=O)(=O)N1CCN(c2ncccn2)CC1,/,/,-10%,/,/
Cc1ccc2c(c1)CCCN2S(=O)(=O)c1cccc(C(=O)Nc2ccccc2C(=O)O)c1,/,19µM*,/,/,/
O=C(c1ccc2nc(Cc3ccccc3F)oc2c1)N1CC[C@H](O)C1,3%,24µM*,-21%,-12,-2%
Nc1nc(O)c(N=Nc2ccc(S(N)(=O)=O)cc2)c(=O)[nH]1,1%,0%,-20%,0,-6%
Cc1cc(NC(=O)C(C)C)ncc1NC(=O)c1ccccn1,0%,27µM*,-23%,-4,9%
COCCCNC(=O)C(=O)NC1CCCCCC1,3%,-23%,4%,8,-11%
CC(Sc1nc2sc3c(c2c(=O)n1-c1ccccc1)CCCC3)C(=O)O (centres undefined),-1%,-6%,-8%,0,0%
O=C(O)CSCC(=O)Nc1ccc(-c2nc3ccccc3s2)cc1,5%,9.5µM*,-24%,?,-12%[11.6 µM]
O=C(CSc1nccc(=O)[nH]1)N1CCN(c2ccccc2)CC1,3%,17µM*,-3%,?,-8%
COc1cc(CN(C(=O)COc2ccc(Br)cc2)c2ccccn2)cc(OC)c1OC,/,/,-11%,/,/
Cc1c(Cc2ccccc2)sc(NC(=O)/C=C/c2cccc3ccccc23)c1C(N)=O,1%,7.5µM*,-10%,-19,-11%
COc1ccc(C(=O)n2nc(-c3ccco3)nc2NCc2cccs2)cc1OC,/,/,-3%,/,/
CCC(=O)N1CCc2cc(CNS(=O)(=O)c3ccccc3F)ccc21,/,/,-17%,/,/
Nc1nc2ncc(C(=O)c3cc(F)ccc3O)cc2s1,0%,1%,-12%,-25,-2%
CCN1/C(=C/C=C/c2oc3ccc(-c4ccccc4)cc3[n+]2CC)Oc2ccc(-c3ccccc3)cc21,?,-110%,/,-57*,4.7µM*
CCOC1=C2[C@H](c3ccc(CC)cc3)N(S(=O)(=O)c3ccc(C)cc3)C[C@H]2C(C#N)(C#N)C(C#N)(C#N)C1,/,17µM*,/,?,-6%
Cc1cc(C)cc(NC(=O)N2CCC(CN3CCc4ccccc4C3)CC2)c1,/,/,-10%,/,/
O=C(Nc1cccc(Oc2ccc(C(=O)O)c(C(=O)O)c2)c1)c1ccc(-c2ccccc2)cc1,2%,19µM*,?,?,?
COc1cc(CN2CC(=O)N(c3cc(Cl)ccc3C)C2=S)cc(OC)c1OC,5%,15µM*,-20%,5,-6%
